From PubChem
Rows were chosen to be rich in hits. Some 1% of all compounds tested hit in one or more screens of this group.
PriA SSB inh – inhibitors of Klebsiella pneumoniae PriA binding to SSB C-terminal tail, primary screen, biochemical, AlphaScreen; PriA–SSB C-terminal tail interaction (Klebsiella pneumoniae); AlphaScreen SSBct-PriA binding, biotinylated peptide; inhibition, % at 33 µM; hit rate 0.6% among 430,000; AID 1272365, 2023; in the data active means inhibition mostly above about 37%, no sharp cut-off; inactive means mostly below about 20%
RN4220 kill – growth inhibition of S. aureus RN4220, primary screen, OD600; 16 h; inhibition, % (test concentration not listed); hit rate 0.33% among 330,000; AID 1259311, 2017; in the data active means inhibition above about 85%
ugtP null kill – growth inhibition of ugtP-null S. aureus, primary screen, RN4220 ugtP deletion, OD600. 16 h. AID 1259309, 2017. growth inhibition, % (concentration not given with the values). hit rate 0.54% among 330,000; in the data active means growth inhibition above about 68%
Each line names hits and unclear results; the compound was inactive in the other large screens.

O=C1c2ccccc2C(=O)c2c1ccc(C(=O)N1CCCCC1)c2NCCO	none
Cc1ccc(C)n1-c1ccc(N2CCOCC2)c([N+](=O)[O-])c1	none
CC[C@@](CNC(=O)c1ccc(OC(F)(F)F)cc1)(OC)c1ccccc1	none (no result: RN4220 kill, ugtP null kill)
O=C(Oc1ccc(/C=N\NC(=O)C2COc3ccccc3O2)cc1)c1cccnc1 (stereo not drawn)	none (no result: RN4220 kill, ugtP null kill)
CC1(C)C(C=C(Cl)Cl)C1C(=O)Nc1ccc([N+](=O)[O-])cc1 (stereo not drawn)	RN4220 kill 87.1, ugtP null kill 93.9
COc1ccc(Cl)cc1C(=O)NCCN1CCN(c2ccc(F)cc2)CC1	none (no result: RN4220 kill, ugtP null kill)
CC(=O)c1ccc(-c2cccc(-c3nc4ccccn4c3NC3CCCCC3)c2)cc1	PriA SSB inh 41.1
COc1ccc(Nc2nc(N3CCCC3)c3ccccc3n2)cc1	PriA SSB inh 35.0
N#Cc1nc(-c2ccco2)oc1N1CCN(c2cccc(Cl)c2)CC1	PriA SSB inh 49.9
COc1ccc(Nc2nc(-c3ccccc3O)nc3ccccc23)cc1	ugtP null kill 93.5
CCN(Cc1cnc2ccccn12)C(=O)c1csc(-c2ccccc2)n1	none (no result: RN4220 kill, ugtP null kill)
CCc1ccc(OCC(O)CN2CCC(CN3C(=O)c4cccc5cccc(c45)C3=O)CC2)cc1 (stereo not drawn)	ugtP null kill 85.4
CCOc1ccc(-c2nc(C#N)c(N3CCCCCC3)o2)cc1	PriA SSB inh 93.2
O=C(NN=Cc1c[nH]c2ccccc12)C1CC1c1ccccc1 (stereo not drawn)	none
c1ccc(C[n+]2csc3ccccc32)cc1	none
c1ccc(-c2cc(NCCCn3ccnc3)n3ncc(-c4ccccc4)c3n2)cc1	none (no result: RN4220 kill, ugtP null kill)
Cn1nc(-c2ccc(F)cc2)cc1C(=O)Nc1ccc2c(c1)N(S(=O)(=O)c1ccccc1)CCC2	none (no result: RN4220 kill, ugtP null kill)
CCn1nc([N+](=O)[O-])c(C(C#N)c2nc3ccccc3n2C)c(Cl)c1=O (stereo not drawn)	none
O=[N+]([O-])c1cc(CN2CCN(c3cccc(C(F)(F)F)c3)CC2)c2cccnc2c1O	PriA SSB inh 89.6, ugtP null kill 86.4
Cc1nc2n(n1)C(=O)C([C@@H](c1cccc(Br)c1)N1CCN(C)CC1)S2 (stereo partly drawn)	none (no result: RN4220 kill, ugtP null kill)
CN1CCN(c2ccc(NC(=O)Oc3ccccc3)cc2)CC1	none
Cc1cc(C)nc(OC2CCC(NC(=O)C3CCC(=O)N3)CC2)n1 (stereo not drawn)	none (no result: RN4220 kill, ugtP null kill)
CC(Oc1ccccc1F)C(=O)NCCOc1ccc2c(c1)OCO2 (stereo not drawn)	none (no result: RN4220 kill, ugtP null kill)
O=C(Nc1onc2c1CCCC2)C1CCCN(c2cc(-n3cncn3)ncn2)C1 (stereo not drawn)	none (no result: RN4220 kill, ugtP null kill)
Cc1cc(NCCCn2ccnc2)n2ncc(-c3ccc(Cl)cc3)c2n1	PriA SSB inh 43, ugtP null kill 91
CCCCc1cc(=O)oc2cc(OCC(=O)N3C[C@H]4C[C@H](C3)c3cccc(=O)n3C4)c(Cl)cc12	none (no result: RN4220 kill, ugtP null kill)
CCOc1ccc2ccccc2c1C(=O)Nc1ccc2c(c1)CC(=O)N2CC	none (no result: RN4220 kill, ugtP null kill)
COc1ccc(CCNC(=O)CN2C(=O)N(C)C3(CCCCC3)C2=O)cc1OC	none (no result: RN4220 kill, ugtP null kill)
CN(C)CCCNc1cc(C(C)(C)C)nc2c(-c3ccc(Cl)cc3)cnn12	RN4220 kill 101, ugtP null kill 100
Cc1ccccc1NC1=C/C(=N\S(=O)(=O)c2cccs2)c2ccccc2C1=O	RN4220 kill 98.7, ugtP null kill 88.4 (no result: PriA SSB inh)
COc1ccc(-c2nc(C#N)c(N3CCCCCC3)o2)cc1	none
O=C(CCOc1ccccc1)Nc1ccccc1[N+](=O)[O-]	none
CCCCCCCSc1nsc(N)n1	ugtP null kill 88.9
Oc1oc(-c2ccccc2)nc1C=Nc1ccccc1	none
CCOC(=O)c1ncsc1N	none (no result: RN4220 kill, ugtP null kill)
CCc1nccn1CC(C)C(=O)O (stereo not drawn)	none (no result: RN4220 kill, ugtP null kill)
COc1cc(/C=C2/SC(=S)N(Cc3ccccc3)C2=O)ccc1O	none
Cn1c(=O)oc2ccc(S(=O)(=O)NCCc3ccoc3)cc21	none (no result: RN4220 kill, ugtP null kill)
CN(C)S(=O)(=O)N1CCCC(S(=O)(=O)c2ccc(F)cc2)C1 (stereo not drawn)	none (no result: RN4220 kill, ugtP null kill)
COc1cccc(-c2nc(OC(C)C)c3ccccc3n2)c1	ugtP null kill 93.7
CCC(C)Sc1cc(-c2nc3cc(C)ccn3c2NC2CCCCC2)ccc1OC (stereo not drawn)	none
CS(=O)(=O)c1ccc(CCC(=O)NCC2CCN(C(=O)c3cccnc3)CC2)cc1	none (no result: RN4220 kill, ugtP null kill)
Fc1ccc2cnc(-c3ccccc3)c(-c3ccc(C(F)(F)F)cc3)c2c1	none
Cc1ccc(NC(=S)NN=C2CCCCc3ccccc32)cc1	ugtP null kill active
CN(CC#CCNC(=O)COc1ccc(F)cc1)Cc1ccccc1	none (no result: RN4220 kill, ugtP null kill)
Cc1ccc(NC(=O)NNS(=O)(=O)c2ccc(Br)cc2)cc1	none
CNC(=S)NN=Cc1ccccc1Cl	none
O=C(Nc1ccc2c(c1)N(S(=O)(=O)c1ccc(F)cc1)CCC2)c1cccs1	none (no result: RN4220 kill, ugtP null kill)
CC(C)C(=O)N1CCc2ccc(NC(=O)COc3ccccc3F)cc2C1	none (no result: RN4220 kill, ugtP null kill)
Cc1ccccc1NC(=O)Cn1ccn2nc3c(c2c1=O)CCCC3	none (no result: RN4220 kill, ugtP null kill)
O=C(O)CC(Cc1ccc(Cl)cc1)C(=O)Nc1ccc([N+](=O)[O-])cc1 (stereo not drawn)	none
COc1ccc(-c2sc3ccccc3c2-c2ccc(OCCN(C)C)cc2)cc1	RN4220 kill 101, ugtP null kill 100
Cc1cc(Nc2ccccc2)c2c([N+](=O)[O-])ccc(C)c2n1	PriA SSB inh 60.4
O=C(Nc1cccc(C(F)(F)F)c1)c1cccnc1N1CCN(c2ccccc2)CC1	ugtP null kill 92.1
Cc1cc2ncc(NC(=O)NC3CCCCC3)cn2n1	none (no result: RN4220 kill, ugtP null kill)
O=[N+]([O-])c1ccccc1Nc1cccc(F)c1	PriA SSB inh 48.7
O=C(CCc1ccccc1F)N1CCC(n2ccnn2)C1 (stereo not drawn)	none (no result: RN4220 kill, ugtP null kill)
COC(=O)c1sccc1S(=O)(=O)NCc1cccnc1-c1cccs1	none (no result: RN4220 kill, ugtP null kill)
CC(=NNC(=O)C1COc2ccccc2O1)c1ccco1 (stereo not drawn)	none
Cc1nc(Nc2ccc(NC(=O)c3c(-c4ccccc4Cl)noc3C)cc2)cc(-n2ccnc2)n1	none (no result: RN4220 kill, ugtP null kill)
O=c1[nH]c(=S)c2c(n1Cc1cccnc1)CCCC2	none (no result: RN4220 kill, ugtP null kill)
CSc1ccc(-c2noc(Cn3nc(-c4ccccc4F)ccc3=O)n2)cc1	none (no result: RN4220 kill, ugtP null kill)
COc1ccc(CC(O)=C(C#N)c2nc3ccccc3s2)cc1	none
Cn1cc(C(=O)Nc2ccc(F)c(Cl)c2)c2nn(-c3ccccc3)c(=O)c-2c1	none (no result: RN4220 kill, ugtP null kill)
COc1ccc(Oc2cn[nH]c2-c2ccc(O)cc2O)cc1	none
Cc1ccc(S(=O)(=O)NC(=O)Nc2ccc(N(C)C)cc2)cc1	PriA SSB inh 82.5
CCOC(=O)N=Nc1c(O)n(CC(=O)OC)c2ccccc12	none
C=CC(=O)Nc1ccc(N(C)c2ccnc(Nc3ccc(N4CCN(C)CC4)cc3)n2)cc1	PriA SSB inh 44.0
COc1ccc(NC(=O)CS(=O)(=O)c2ccc(C)cc2)c(OC)c1	none
Cc1c(Cl)cccc1S(=O)(=O)N1CCCC(Cc2nc(-c3cnccn3)no2)C1 (stereo not drawn)	none (no result: RN4220 kill, ugtP null kill)
O=C(Nc1ccncc1)c1cccn(Cc2ccccc2Cl)c1=O	none (no result: RN4220 kill, ugtP null kill)
COc1ccc(-c2cc3ccccc3n2CC(O)Cn2nc(C)cc2C)cc1 (stereo not drawn)	PriA SSB inh 47.2
Nc1nc(-c2ccccn2)nc2sccc12	PriA SSB inh 125.5 (no result: RN4220 kill, ugtP null kill)
COc1ccc(C(=O)NCCc2nnc3ccc(SCc4cccc([N+](=O)[O-])c4)nn23)cc1	none (no result: RN4220 kill, ugtP null kill)
CCOC(=O)N=Nc1c2ccccc2c2nc3no[nH]c3nc12	RN4220 kill 100.2, ugtP null kill 100.1
O=c1c2c(-c3ccccc3)csc2nc2c3ccccc3c(NCCN3CCOCC3)nn12	RN4220 kill 91.1
CC(=NNC(=O)c1cccc(N2CCCC2=O)c1)c1ccc(Br)cc1	none (no result: RN4220 kill, ugtP null kill)
CCOC(=O)N1CCN(C(=O)CSc2nnc3n2CCN3c2ccc(C)cc2)CC1	none (no result: RN4220 kill, ugtP null kill)
COc1ccc(-c2noc(CSc3nc4ccsc4c(=O)n3CC(C)C)n2)cc1OC	none (no result: RN4220 kill, ugtP null kill)
CSc1ccc(Cc2nnc(NC(=O)c3cc4ccccc4o3)o2)cc1	none (no result: RN4220 kill, ugtP null kill)
Cc1ccc(Cl)cc1NC(=S)NN=Cc1cccc2ccccc12	none (no result: RN4220 kill, ugtP null kill)
CN(C)c1ccc(C=NNC(=O)C2CC2c2ccccc2)cc1 (stereo not drawn)	PriA SSB inh 44.1
Clc1nc(-c2ccccn2)nc2scc(-c3ccccc3)c12	none
